This test is described as follows: NALP1 inflammasome inhibitors in reconstituted yeast, colorimetric, S. cerevisiae, triplicate retest (AID 2071). Conditions: S. cerevisiae NALP1/ASC/caspase-1 growth, X-gal OD620, 72 h, stronger effect = higher value.

Structures are written as SMILES. Hit rate of the full screen: of about 280,000 compounds, about 1,700 (0.61%) were called active. No stated cut-off is given here; in the data, active means inhibition mostly above about 24% (no sharp cut-off); inactive means mostly below about 32%. For the sample, actives were picked, then their nearest neighbours and some compounds at random.

On to `COc1ccc(S(=O)(=O)Nc2ccc(S(=O)(=O)N3CCCCC3)cc2)cc1OC`, for which the inhibition (commonly the relative decrease from the control value, in per cent) (at 10 µM unless noted) was 22.8% (inactive).

Turning to `COc1ccc(S(=O)(=O)Nc2ccc3c(c2)OCO3)cc1Cl`, the inhibition (at 10 µM unless noted) is 27.9% (active).

For `CNS(=O)(=O)c1ccc(NC(=O)Nc2ccc3c(c2)OCO3)cc1`, the inhibition (at 10 µM unless noted) is -4.3% (inactive).

Take `Cc1cc(N=Nc2ccc3ccccc3c2)ccc1O`: for the setting “at 10 µM unless noted”, the inhibition is 1.2% (inactive).

As for `CC[C@]1(c2ccccc2OC)C(=O)N(C(=O)OC)N1C(=O)OC`, for the setting “at 10 µM unless noted”, the inhibition was 34.1% (inactive).

Regarding `CCOC(=O)C1(Cc2ccccc2C)CCCN(C(=O)CN2C(=O)CSC2=O)C1` (configuration not stated), under “at 10 µM unless noted”, the inhibition is 20% (inactive).

In the case of `O=C(NC(=S)N1CCCCC1c1cccnc1)c1ccccc1` (configuration not stated), the inhibition (at 10 µM unless noted) was -18% (inactive).

Take `CCn1c(=N)n(CC(=O)c2cccc(OC)c2)c2ccccc21`: the inhibition (at 10 µM unless noted) was 31.5% (active).

Consider `COc1ccc2cc(C(=O)O)n(CC(=O)c3ccccc3)c2c1`, for which the inhibition (at 10 µM unless noted) was 14% (inactive).

Turning to `CCCn1c(=N)n(CC(=O)c2ccc(Cl)c(Cl)c2)c2ccccc21`, the inhibition (at 10 µM unless noted) is 23.1% (inactive).

Consider `Cc1cccc(NC(=O)C2CCN(C(=O)NC3CCCCC3)CC2)c1`, for which the inhibition (at 10 µM unless noted) is 3.7% (inactive).

In the case of `O=C(Nc1cccc2c1CCCC2)C1CCN(C(=O)NC2CCCCC2)CC1`, for the setting “at 10 µM unless noted”, the inhibition is -14.2% (inactive).

As to `Cc1ccccc1NC(=O)C1CCN(C(=O)NC2CCCCC2)CC1`, under “at 10 µM unless noted”, the inhibition was 40.8% (active).

For `O=S(=O)(Oc1ccccc1C(=S)N1CCOCC1)c1ccc(Cl)cc1`, under “at 10 µM unless noted”, the inhibition was 1.2% (inactive).

In the case of `Cc1ccc(OCc2cc(C(=O)N(C)CCn3ccnc3C)no2)cc1C`, the inhibition (at 10 µM unless noted) was 5.1% (inactive).

`COc1ccc(N2C(=O)CNC2=S)cc1`: for the setting “at 10 µM unless noted”, the inhibition is -21.9% (inactive).

On to `CCOc1cccc(/C=N/N2C(=O)CSC2=S)c1O`, for which the inhibition (at 10 µM unless noted) was -14.2% (inactive).

For the compound `CC(C)N1C(=S)SC(C)(C)C1n1oc(=O)n(-c2ccc(Cl)c(Cl)c2)c1=O` (configuration not stated), the inhibition (at 10 µM unless noted) was 0.9% (inactive).

Take `COc1cc(N2C(=O)CSC2=S)cc(OC)c1OC`: the inhibition (at 10 µM) is 52.7% (active) and the inhibition (triplicate retest, at 20 µM) was found to be 57.6%.

Consider `O=C1CSC(=S)N1c1ccc(Cl)c(Cl)c1`, for which, under “at 10 µM unless noted”, the inhibition was 44.2% (active).

In the case of `COc1cccc(C2SCC(=O)N2c2cccc(C)c2)c1OC` (configuration not stated), for the setting “at 10 µM unless noted”, the inhibition was 9.2% (inactive).

In the case of `O=C1CSC(=S)N1c1ccc(O)cc1`, the inhibition is 76.7% (active) (at 10 µM) and 95.9% (triplicate retest, at 20 µM).

For the compound `Cc1cc(=O)cc(C)n1-c1ccc(Cl)c(Cl)c1`, where the note is “at 10 µM unless noted”, the inhibition was -5.9% (inactive).

As to `COc1ccc(CCN=C2SCC(=O)N2C)cc1OC`, where the note is “at 10 µM unless noted”, the inhibition is 2.2% (inactive).

Consider `Cc1cccc(Nc2nc(-c3ccccc3)cs2)n1`, for which the inhibition (at 10 µM unless noted) is 19.1% (inactive).

For `CCOc1ccccc1NC(=S)N1CCN(c2cccc(C)c2C)CC1`, the inhibition (at 10 µM unless noted) is 4.9% (inactive).

In the case of `CC(C)c1ccc2oc(=O)cc(CN3CCN(Cc4ccccc4)CC3)c2c1`, the inhibition (at 10 µM unless noted) was 8.7% (inactive).

`Cc1cc(Cl)nc(NC(=O)Nc2cccc(Cl)c2)n1`: the inhibition (at 10 µM unless noted) was 22.5% (inactive).

Regarding `O=c1c(-c2cccc(Cl)c2)c[nH]n1-c1ccccc1`, the inhibition (at 10 µM unless noted) was 17% (inactive).

As for `CCCn1c(C(C)Nc2nc(-c3ccc(C)cc3)cs2)nc2cc(Cl)c(N3CCCCC3)cc21` (configuration not stated), the inhibition (at 10 µM unless noted) was 14.5% (inactive).

As for `Cn1c(CC(=O)Nc2ccccc2)nnc1SCC(=O)c1ccccc1`, the inhibition (at 10 µM unless noted) was 9.9% (inactive).

`Cn1c(CSCC(=O)Nc2ccccc2)nnc1SCc1ccccc1`: for the setting “at 10 µM unless noted”, the inhibition is 38.6% (active).

Take `O=C(CSCc1ccccc1)Nc1ccccc1`: the inhibition (at 10 µM unless noted) was 8.9% (inactive).

As to `CCOC(=O)Nc1ccc2c(c1)N(C(=O)CCCl)c1ccccc1[S@]2=O`, the inhibition (at 10 µM unless noted) is 8.9% (inactive).

As to `O=C(CCCN1C(=O)/C(=C/c2cccs2)SC1=S)Nc1ccc(O)cc1`, the inhibition (at 10 µM unless noted) is 5% (inactive).

For `Cc1cccc(C)c1NC(=O)N1CC(C)OC(C)C1` (configuration not stated), the inhibition (at 10 µM unless noted) was 5.2% (inactive).

As to `Cc1cccc(C)c1NC(=O)C(c1ccccc1)N1CC(=O)Nc2ccccc21` (configuration not stated), under “at 10 µM unless noted”, the inhibition was 19.2% (inactive).

For `Cc1cccc(C)c1NC(=O)C(Cl)C(=O)c1ccccc1` (configuration not stated), the inhibition by setting is: (at 10 µM) 50.4% (active); (triplicate retest, at 20 µM) 80.1%.

As to `CCc1ccc(NC(=O)COC(=O)c2cccs2)cc1`, for the setting “at 10 µM unless noted”, the inhibition was 8.1% (inactive).

Take `Cc1nc2cc(NCc3cccs3)ccc2n1C`: where the note is “at 10 µM unless noted”, the inhibition is 1.9% (inactive).

For the compound `Cn1c(CCN2CCCCCC2)nc2cc(NC(=O)Nc3ccccc3)ccc21`, the inhibition (at 10 µM unless noted) is 19.6% (inactive).

Consider `Cc1nc2cc(NC(=O)NC3CC3)ccc2n1C`, for which the inhibition (at 10 µM unless noted) is 29.1% (active).

Take `CCCOC1CCCN(C(=O)c2cc(COc3cncc(Cl)c3)on2)C1` (configuration not stated): the inhibition (at 10 µM unless noted) was -85.7% (inactive).

Consider `Cc1ccc(C)c(N2CCN(C(=O)CCCCCn3c(=S)[nH]c4ccc(N5CCOCC5)cc4c3=O)CC2)c1`, for which the inhibition (at 10 µM unless noted) was -12.8% (inactive).

With `CCOc1ccc(NC(=O)CCCCCN2C(=O)[C@@H]3Cc4ccccc4CN3C2=O)cc1`, the inhibition (at 10 µM unless noted) was 12.6% (inactive).

Regarding `Cc1ccc(Cn2c(C)c3cnn(CC(=O)NCc4ccccn4)c(=O)c3c2C)cc1`, where the note is “at 10 µM unless noted”, the inhibition was -2.5% (inactive).

As to `Cc1[nH]c2ccccc2c1/C=C(/C#N)C(=O)NC(C)C`, the inhibition (at 10 µM unless noted) is 0.1% (inactive).

For the compound `N#C/C(=C\c1ccccc1C(F)(F)F)C(=O)Nc1ccccc1F`, the inhibition (at 10 µM unless noted) was 40.5% (inactive).

In the case of `CNC(=O)/C(C#N)=C/c1c(F)cccc1Cl`, where the note is “at 10 µM unless noted”, the inhibition is 46.8% (active).

As for `O=C(Nc1cccc2cccnc12)c1cccc(N2C(=O)CCC2=O)c1`, the inhibition (at 10 µM unless noted) was 15.2% (inactive).

Take `N#Cc1ccc(C(=O)Nc2cccc3cccnc23)c(F)c1`: under “at 10 µM unless noted”, the inhibition was 40% (active).

For the compound `O=C(Nc1cccc2cccnc12)c1cccc(Cl)c1`, the inhibition (at 10 µM unless noted) was 0.8% (inactive).

Consider `O=Cc1c(Nc2ccccc2Cl)nc2ccccn2c1=O`, for which the inhibition (at 10 µM unless noted) is 13.8% (inactive).

With `Cc1ccc(CCn2c3c(c4ccccc42)CN(C)CC3)cn1`, the inhibition (at 10 µM unless noted) is 39.6% (active).

As to `COc1cc(Br)c(-c2sc(Nc3ccccc3)n[n+]2-c2ccccc2)cc1OC`, under “at 10 µM unless noted”, the inhibition was -1.9% (inactive).

For the compound `Cc1ccccc1Nc1nc(-c2cccnc2)cs1`, the inhibition (at 10 µM unless noted) is 16.4% (inactive).

Turning to `COc1nnc(-c2ccc(C)c(S(=O)(=O)N(C)C)c2)c2ccccc12`, the inhibition (at 10 µM unless noted) is 17.5% (inactive).

In the case of `CCc1ccc(Nc2nnc(SCC(=O)c3ccc4c(c3)NC(=O)CO4)s2)cc1`, for the setting “at 10 µM unless noted”, the inhibition is 39.5% (active).

Regarding `CCCc1nc2ccccc2c(C(=O)OCC(=O)c2ccc3c(c2)NC(=O)CO3)c1CC`, under “at 10 µM unless noted”, the inhibition is -1.4% (inactive).

Regarding `Cc1ccc(Nc2nnc(SCC(=O)c3cc4ccccc4o3)s2)cc1C`, the inhibition (at 10 µM unless noted) was 5% (inactive).

Regarding `COc1ccc(C(=O)/C=C/c2cccnc2)c(OC)c1`, the inhibition (at 10 µM unless noted) was -90.5% (inactive).

`COc1ccc(O)c(/C=N/N=C/c2cccc([N+](=O)[O-])c2)c1`: the inhibition (at 10 µM unless noted) was 14.9% (inactive).

As to `Cc1ccc(O)c(CNc2nc3ccccc3[nH]2)c1`, the inhibition (at 10 µM unless noted) is 10.8% (inactive).

Regarding `COCC1CCN(C(=O)C2CCC(=O)N(Cc3cccc(C(F)(F)F)c3)C2)CC1` (configuration not stated), where the note is “at 10 µM unless noted”, the inhibition is 2.8% (inactive).

For the origin of these results see PubChem BioAssay AID2071 (Sanford-Burnham Center for Chemical Genomics, 2009).
